# Unmarked numbers belong to inactive results. Records with an inconclusive call do not appear. A call without a number means that no potency is given here. The source made the active and inactive calls. Unless noted, calls follow the shape of the dose curve; as a rule, active = well fitted curve in the direction sought with a large enough effect in the repeat runs; inconclusive = weak or mixed curves; inactive = no such curve, though single readings can be large; an effect the other way counts as inactive or inconclusive.
# What was measured:
# [1] = qHTS assay to identify small molecule agonists of the estrogen receptor alpha (ER-alpha) signaling pathway in the presence of an antagonist - cell viability counter screen (AID 1259386);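 also: series mostly up to about 92 µM; cells exposed to compounds for 22 h at 37 °C before the viability read; nearly all actives have a fitted effect of over 30% in size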
# Method in brief: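 Cell viability in VM7Luc4E2 cells (endogenous full-length ER-alpha) measured by CellTiter-Fluor fluorescence in the same wells as the luciferase screen. Cells pre-cultured 5 days in charcoal-stripped serum, then treated 22 h with compounds at 15 concentrations plus 10.0nM ICI-182,780.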
# [2] = molecular target: Progesterone receptor (Homo sapiens) (UniProt P06401); experiment: qHTS assay to identify small molecule agonists of the progesterone receptor (PR) signaling pathway (AID 1346784; calls by dose curve; also: nearly all actives have a fitted effect of over 30% in size)
# Sequence of Progesterone receptor (Homo sapiens) (P06401 whole entry, looked up): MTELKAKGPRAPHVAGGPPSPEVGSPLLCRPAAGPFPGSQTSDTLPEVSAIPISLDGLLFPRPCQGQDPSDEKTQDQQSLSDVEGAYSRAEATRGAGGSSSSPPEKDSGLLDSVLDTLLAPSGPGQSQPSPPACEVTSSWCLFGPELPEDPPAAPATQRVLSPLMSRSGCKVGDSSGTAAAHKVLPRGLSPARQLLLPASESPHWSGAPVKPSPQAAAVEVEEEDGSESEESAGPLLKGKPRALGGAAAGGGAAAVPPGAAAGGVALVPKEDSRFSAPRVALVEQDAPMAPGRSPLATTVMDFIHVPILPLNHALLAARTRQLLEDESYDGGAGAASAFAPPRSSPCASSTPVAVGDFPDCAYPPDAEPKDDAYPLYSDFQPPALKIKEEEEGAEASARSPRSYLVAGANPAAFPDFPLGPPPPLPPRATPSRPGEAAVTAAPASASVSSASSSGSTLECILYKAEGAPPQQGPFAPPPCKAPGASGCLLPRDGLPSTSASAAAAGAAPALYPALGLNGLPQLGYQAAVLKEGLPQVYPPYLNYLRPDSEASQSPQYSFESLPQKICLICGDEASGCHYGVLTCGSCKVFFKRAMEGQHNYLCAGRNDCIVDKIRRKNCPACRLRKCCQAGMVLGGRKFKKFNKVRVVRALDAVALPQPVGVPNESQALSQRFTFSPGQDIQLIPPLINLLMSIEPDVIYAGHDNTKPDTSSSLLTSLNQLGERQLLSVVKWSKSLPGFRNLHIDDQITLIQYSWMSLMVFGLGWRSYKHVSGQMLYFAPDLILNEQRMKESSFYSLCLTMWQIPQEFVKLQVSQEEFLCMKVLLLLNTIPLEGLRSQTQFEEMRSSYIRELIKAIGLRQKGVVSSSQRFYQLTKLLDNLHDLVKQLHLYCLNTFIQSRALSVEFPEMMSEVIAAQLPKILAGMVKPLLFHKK
# Method in brief: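 The screen uses PR-UAS-bla HEK 293T cells in charcoal-stripped serum (2%). Compounds are applied for 16 hr at 37C after a 6 hr pre-incubation, and reporter activity is detected with a FRET beta-lactamase substrate after 2 hr at room temperature.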
# [3] = molecular target: Progesterone receptor (Homo sapiens) (UniProt P06401); experiment: qHTS assay to identify small molecule antagonists of the progesterone receptor (PR) signaling pathway (AID 1346795; active = well fitted inhibition curve with a large enough effect in the signal ratio in the repeat runs, not every such curve was filed as active; the % refers to the signal ratio)
# Method in brief: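 After 6 hr plating at 37C in 2% stripped-serum medium, PR-UAS-bla HEK293T cells got compounds, then 1 nM R5020. Sixteen hours later, LiveBLAzer substrate was applied for 2 hr at room temperature and fluorescence was recorded.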
# [4] = qHTS assay to identify small molecule antagonists of the progesterone receptor (PR) signaling pathway - cell viability counter screen (AID 1346798); also: series mostly up to about 92 µM; nearly all actives have a fitted effect of over 50% in size
# Method in brief: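 Viability was determined by ATP-based luminescence (CellTiter-Glo) in PR-UAS-bla HEK293T cells cultured in 2% charcoal-stripped serum and incubated 16 hr with compounds under R5020 stimulation.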
# [5] = qHTS assay to identify small molecule agonists of the progesterone receptor (PR) signaling pathway - cell viability counter screen (AID 1346799; calls by dose curve; also: nearly all actives have a fitted effect of over 45% in size)
# Method in brief: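 Viability was scored by ATP luminescence (CellTiter-Glo, 30 min, room temperature) in the same wells used for the reporter readout, after 16 hr compound exposure of PR-UAS-bla HEK293T cells.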
# [6] = qHTS assay to identify small molecule antagonists of the TGF-beta/Smad signaling pathway - cell viability counter screen (AID 1346824); also: nearly all actives have a fitted effect of over 50% in size
# Method in brief: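 SBE-bla HEK 293T cells, incubated overnight, then compound plus 0.25 ng/mL TGF-beta1 (stock added) for 5 hr at 37 C. Viability was read in the same wells by CellTiter-Glo luminescence after 30 min at room temperature.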
# [7] = qHTS assay to identify small molecule agonists of the TGF-beta/Smad signaling pathway - cell viability counter screen (AID 1346829); also: top concentration of the series differs between compounds; nearly all actives have a fitted effect of over 45% in size
# Method in brief: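 Tox21 qHTS format: SBE-bla HEK 293T cells treated with DMSO-dissolved compounds for 5 hr; CellTiter-Glo luminescence after 30 min at room temperature.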
# [8] = qHTS assay to identify small molecule agonists of the TGF-beta/Smad signaling pathway (AID 1346859; active = well fitted activation curve with a large enough effect in the signal ratio in the repeat runs, not every such curve was filed as active; the % refers to the signal ratio; also: series mostly up to about 77 µM)
# Method in brief: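 Dual-wavelength fluorescence (460/530 nm emission) quantified beta-lactamase expression under the Smad binding element in HEK 293T cells following 5 hr compound treatment at 37 C.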
# [9] = molecular target: Thyrotropin-releasing hormone receptor (Homo sapiens) (UniProt P34981); experiment: qHTS assay to identify small molecule antagonists of the thyrotropin-releasing hormone receptor (TRHR) signaling pathway (AID 1346877; active = well fitted inhibition curve with a large enough effect in the repeat runs, not every such curve was filed as active; also: series mostly up to about 51 µM)
# Sequence of Thyrotropin-releasing hormone receptor (Homo sapiens) (P34981 whole entry, looked up): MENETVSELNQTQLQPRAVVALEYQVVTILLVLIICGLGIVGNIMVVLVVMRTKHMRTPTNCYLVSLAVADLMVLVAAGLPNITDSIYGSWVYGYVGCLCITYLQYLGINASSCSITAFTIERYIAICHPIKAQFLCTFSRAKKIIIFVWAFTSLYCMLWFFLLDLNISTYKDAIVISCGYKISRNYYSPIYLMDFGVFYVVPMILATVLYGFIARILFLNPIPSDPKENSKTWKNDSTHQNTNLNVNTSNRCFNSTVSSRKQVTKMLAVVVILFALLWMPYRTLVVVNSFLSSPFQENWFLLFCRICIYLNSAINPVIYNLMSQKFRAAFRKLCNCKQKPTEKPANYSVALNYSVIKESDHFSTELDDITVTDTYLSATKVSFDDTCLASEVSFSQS
# Method in brief: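 TRHR-expressing HEK293 cells loaded with calcium dye for 2 h at 37 C; compounds pre-incubated 5 min at room temperature before TRH challenge at 1 nM final. Intracellular calcium fluorescence read kinetically for 3 min; 15 concentrations in triplicate.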
# [10] = molecular target: Thyrotropin-releasing hormone receptor (Homo sapiens) (UniProt P34981); experiment: qHTS assay to identify small molecule agonists of the thyrotropin-releasing hormone receptor (TRHR) signaling pathway (AID 1346891; calls by dose curve; also: series mostly up to about 58 µM)
# Method in brief: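 Kinetic fluorescence (3 min, 1 s intervals) reported intracellular calcium after compound transfer onto TRHR-Hek293 cells pre-loaded with dye for 2 h at 37 °C.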
# [11] = Human pregnane X receptor (PXR) small molecule agonists, qHTS cell viability counter screen (AID 1346977); also: nearly all actives have a fitted effect of over 50% in size
# Method in brief: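 HepG2 cells stably carrying the PXR-Luc reporter are cultured with 5% charcoal-stripped FBS and treated with compounds for 24hr. CellTiter-Fluor is added at 23hr and fluorescence is read after 1hr.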
# [12] = Caspase-3/7 induction in HepG2 cells by small molecules, qHTS assay (AID 1346978); also: nearly all actives have a fitted effect of over 15% in size
# Method in brief: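 Wild-type HepG2 cells, 2,000/well, settled 5 hr at 37 C and 5% CO2, then compound-treated for 17 hr; caspase-3/7 activity read by luminescent Caspase-Glo 3/7 after 30 min at room temperature.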
# [13] = Caspase-3/7 induction in CHO-K1 cells by small molecules, qHTS assay (AID 1346980); also: nearly all actives have a fitted effect of over 15% in size
# Method in brief: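 Wild-type CHO-K1 cells exposed to compounds for 17hr at 37 C, 5% CO2. Caspase-3/7 activity then measured by Caspase-Glo 3/7 luminescence after 30min at room temperature.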
# [14] = Caspase-3/7 induction in HepG2 cells by small molecules, qHTS cell viability counter screen (AID 1346981); also: series mostly up to about 92 µM; nearly all actives have a fitted effect of over 30% in size
# Method in brief: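 Wild-type HepG2 cells, 2,000/well, settled 5 hr at 37 C, 5% CO2 before compound addition. Viability read by CellTiter-Fluor fluorescence, reagent added after 16 hr compound exposure, then 1 hr at 37C, in the same wells as the caspase read.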
# [15] = Caspase-3/7 induction in CHO-K1 cells by small molecules, qHTS cell viability counter screen (AID 1346979); also: nearly all actives have a fitted effect of over 35% in size
# Method in brief: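 Seeding: 1,500 CHO-K1 cells/well. Rest: 5hr, 37C. Treatment: compounds in DMSO, 16hr. Read: CellTiter-Fluor, 1hr, fluorescence.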
# [16] = molecular target: Nuclear receptor subfamily 1 group I member 2 (Homo sapiens) (UniProt O75469); experiment: Human pregnane X receptor (PXR) small molecule agonists, qHTS assay (AID 1346982); also: nearly all actives have a fitted effect of over 35% in size
# Sequence of Nuclear receptor subfamily 1 group I member 2 (Homo sapiens) (O75469 whole entry, looked up): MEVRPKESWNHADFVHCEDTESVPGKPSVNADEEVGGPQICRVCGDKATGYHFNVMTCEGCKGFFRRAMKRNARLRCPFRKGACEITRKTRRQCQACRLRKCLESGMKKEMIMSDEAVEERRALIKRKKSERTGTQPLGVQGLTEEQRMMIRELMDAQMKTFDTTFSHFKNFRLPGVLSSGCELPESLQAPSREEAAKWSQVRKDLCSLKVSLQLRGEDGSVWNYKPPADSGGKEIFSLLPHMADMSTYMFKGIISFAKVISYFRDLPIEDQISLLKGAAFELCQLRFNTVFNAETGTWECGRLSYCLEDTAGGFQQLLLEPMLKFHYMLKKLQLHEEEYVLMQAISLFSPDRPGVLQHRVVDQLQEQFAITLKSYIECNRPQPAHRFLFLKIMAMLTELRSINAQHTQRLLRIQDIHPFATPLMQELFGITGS
# Method in brief: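 PXR-Luc HepG2 reporter cells (CYP3A4-driven luciferase) in 5% charcoal-stripped FBS medium, plated 5 h before compound addition, then treated 24 h at 37C. Luciferase read by ONE-Glo luminescence after 30 min at room temperature.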
# [17] = molecular target: Nuclear receptor subfamily 1 group I member 2 (Rattus norvegicus) (UniProt Q9R1A7); experiment: Rat pregnane X receptor (rPXR) activation by small molecules, qHTS assay (AID 1346983); settings: rPXR luciferase reporter cells, One-Glo luminescence, 24 h; active compounds read high; also: nearly all actives have a fitted effect of over 20% in size
# Sequence of Nuclear receptor subfamily 1 group I member 2 (Rattus norvegicus) (Q9R1A7 whole entry, looked up): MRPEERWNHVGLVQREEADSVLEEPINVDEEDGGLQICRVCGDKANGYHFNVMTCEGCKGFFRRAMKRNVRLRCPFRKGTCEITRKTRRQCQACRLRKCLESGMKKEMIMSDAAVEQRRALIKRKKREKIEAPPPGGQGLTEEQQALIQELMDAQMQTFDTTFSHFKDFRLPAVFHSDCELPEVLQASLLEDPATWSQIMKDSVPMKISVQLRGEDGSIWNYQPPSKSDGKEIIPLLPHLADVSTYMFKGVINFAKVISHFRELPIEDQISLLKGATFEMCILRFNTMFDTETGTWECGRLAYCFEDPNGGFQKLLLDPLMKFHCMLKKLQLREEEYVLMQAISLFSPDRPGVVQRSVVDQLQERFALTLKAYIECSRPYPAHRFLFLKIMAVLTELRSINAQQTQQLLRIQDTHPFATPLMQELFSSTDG
# Method in brief: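 Cell-based rPXR activation assay: rPXR cells, 2,000 per well, rested 5hr at 37 C, then exposed to compounds in DMSO for 24 hr at 37 C. Luciferase activity read by One-Glo luminescence after 30 min at room temperature.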
# [18] = molecular target: Nuclear receptor subfamily 1 group I member 2 (Homo sapiens) (UniProt O75469); experiment: CYP3A4 induction through human pregnane X receptor (PXR) by small molecules, qHTS assay (AID 1346984); also: nearly all actives have a fitted effect of over 40% in size; also: potency is read from the fitted curve at half-maximal effect
# Method in brief: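 DPX-2 HepG2 cells carrying a PXR response element and CYP3A4-promoter luciferase construct, treated with compounds 24 hr at 37C. Then P450-Glo CYP3A4 Luciferin-IPA substrate (3uM final) for 3 hr at 37C, One-Glo added, luminescence read.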
# [19] = molecular target: Nuclear receptor subfamily 1 group I member 2 (Homo sapiens) (UniProt O75469); experiment: Human pregnane X receptor (PXR) activation by small molecules, qHTS assay (AID 1346985); also: nearly all actives have a fitted effect of over 40% in size
# Method in brief: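 DPX-2 cells (HepG2 co-transfected with a PXR response element and a CYP3A4-promoter luciferase construct) were seeded at 2,000 per well, rested 5 hr at 37C, then exposed to DMSO-dissolved compounds for 24 hr. Activation was read as luciferase luminescence.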
# [20] = molecular target: Acetylcholinesterase (Homo sapiens) (UniProt P22303); experiment: Acetylcholinesterase (AChE) small molecule antagonists: colormetric cell-based qHTS assay (AID 1347395; calls by dose curve; also: nearly all actives have a fitted effect of over 30% in size)
# Sequence of Acetylcholinesterase (Homo sapiens) (P22303 whole entry, looked up): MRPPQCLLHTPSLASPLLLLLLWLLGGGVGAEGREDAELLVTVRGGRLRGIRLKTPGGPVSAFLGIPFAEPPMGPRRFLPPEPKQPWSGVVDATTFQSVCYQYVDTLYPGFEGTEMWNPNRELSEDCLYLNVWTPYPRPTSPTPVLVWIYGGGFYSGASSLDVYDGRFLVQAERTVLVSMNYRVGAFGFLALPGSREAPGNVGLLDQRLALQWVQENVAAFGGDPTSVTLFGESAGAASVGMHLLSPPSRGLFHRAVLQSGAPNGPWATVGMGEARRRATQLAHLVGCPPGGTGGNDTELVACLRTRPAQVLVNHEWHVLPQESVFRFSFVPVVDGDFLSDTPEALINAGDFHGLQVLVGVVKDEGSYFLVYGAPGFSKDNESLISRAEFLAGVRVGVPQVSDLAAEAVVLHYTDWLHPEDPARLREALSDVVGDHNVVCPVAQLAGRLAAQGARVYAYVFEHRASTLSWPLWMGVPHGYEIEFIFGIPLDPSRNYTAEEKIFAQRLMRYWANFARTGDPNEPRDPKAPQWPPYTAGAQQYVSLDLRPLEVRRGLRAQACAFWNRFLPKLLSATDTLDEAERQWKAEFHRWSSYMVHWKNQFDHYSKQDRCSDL
# Method in brief: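 Quantitative HTS in attached SH-SY5Y cells: 30 min compound exposure, then 90 min with acetylthiocholine and DTNB at 37 C; colour from thiocholine reports AChE activity.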
Compound,Potency [1],Potency [2],Potency [3],Potency [4],Potency [5],outcome [6],Potency [7],outcome [8],Potency [9],outcome [10],Potency [11],outcome [12],outcome [13],Potency [14],Potency [15],Potency [16],max activation [17],Potency [18],Potency [19],Potency [20]
N#CC(Br)(Br)C(N)=O,inactive,inactive,inactive,inactive,inactive,inactive,inactive,inactive,inactive,inactive,inactive,inactive,inactive,inactive,–,–,–,–,–,–
NC(=O)OCCCc1ccccc1,inactive,inactive,inactive,inactive,inactive,inactive,inactive,inactive,inactive,inactive,inactive,inactive,inactive,inactive,inactive,inactive,-3.96%,inactive,inactive,inactive
CC(Cc1ccccc1)NCCCCl (stereo unspecified),inactive,inactive,inactive,inactive,inactive,inactive,inactive,inactive,inactive,inactive,inactive,inactive,inactive,inactive,inactive,inactive,–,–,–,inactive
CCCC(C)C1(CC)C(=O)N=C(S)NC1=O (stereo unspecified),inactive,inactive,inactive,inactive,inactive,inactive,inactive,inactive,inactive,inactive,inactive,inactive,inactive,inactive,inactive,–,-4.4%,–,–,–
CNC(=O)NC(O)C(Cl)(Cl)Cl (stereo unspecified),inactive,inactive,inactive,inactive,inactive,inactive,inactive,inactive,inactive,inactive,inactive,inactive,inactive,inactive,inactive,inactive,-4.06%,inactive,inactive,inactive
CCCN1CCC[C@@H]2Cc3nc(N)ncc3C[C@H]21,inactive,inactive,inactive,inactive,inactive,inactive,inactive,inactive,inactive,inactive,inactive,inactive,inactive,–,inactive,inactive,-1.3%,inactive,inactive,–
C=CCN1CC[C@]23CCCC[C@H]2[C@H]1Cc1ccc(O)cc13,inactive,inactive,inactive,inactive,inactive,inactive,inactive,inactive,inactive,inactive,inactive,inactive,inactive,inactive,inactive,–,-1.31%,–,–,–
ClC(Cl)(Cl)Cl,inactive,inactive,inactive,inactive,inactive,inactive,inactive,inactive,inactive,inactive,inactive,inactive,inactive,inactive,inactive,inactive,-2.8%,inactive,inactive,inactive
CC1NCCOC1c1ccccc1 (stereo unspecified),inactive,inactive,inactive,inactive,inactive,inactive,inactive,inactive,inactive,inactive,inactive,inactive,inactive,inactive,inactive,inactive,-1.57%,inactive,inactive,inactive
S=C=S,inactive,inactive,inactive,inactive,inactive,inactive,inactive,inactive,inactive,inactive,inactive,inactive,inactive,inactive,inactive,inactive,3.06%,inactive,inactive,inactive
CCC1(c2ccccc2)C(=O)N(COC)C(=O)N(COC)C1=O,inactive,inactive,inactive,inactive,inactive,inactive,inactive,inactive,inactive,inactive,inactive,inactive,inactive,inactive,inactive,inactive,3%,10 µM (active),–,inactive
CCOC(=O)N(C)N=O,inactive,inactive,inactive,inactive,inactive,inactive,inactive,inactive,inactive,inactive,inactive,inactive,inactive,inactive,–,inactive,–,–,–,inactive
CCC(=O)OC1(c2ccccc2)CCN(C)CC1,inactive,inactive,inactive,inactive,inactive,inactive,inactive,inactive,inactive,inactive,inactive,inactive,inactive,inactive,inactive,inactive,–,–,–,–
CS(=O)(=O)Cl,inactive,inactive,inactive,inactive,inactive,inactive,inactive,inactive,inactive,inactive,inactive,inactive,inactive,inactive,inactive,inactive,–,–,–,inactive
BrCCc1ccccc1,inactive,inactive,inactive,inactive,inactive,inactive,inactive,inactive,inactive,inactive,inactive,inactive,inactive,inactive,inactive,inactive,–,–,–,inactive

# Reference: PubChem BioAssay (Tox21)
